Assay results taken from the supplement of paper PMC10849652.
About 7,900 targets were measured; listed, in parts, are those with a hit and a random draw of the rest. About 0.6% of all pairs of compound and target were hits.

Columns and labels:
Assay in all cases: log2 fold change, soluble protein after heating vs DMSO (PISA); higher = thermal stabilisation; K562 cells, 10 uM, 30 min; active = over 0.2 and 3.5 SD of the protein, either way, in both replicates (recomputed)
[1] = compound: CC[C@@H]1C(=O)N(C)c2cnc(Nc3ccc(C(=O)NC4CCN(C)CC4)cc3OC)nc2N1C1CCCC1
Outline: (§1)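 K562 cells at 2×10^6 cells/mL were treated with 10 μM compound for 30 min. Aliquots were heated for 3 min across 48°C-58°C, pooled, and extracted in PBS with 0.5% NP-40 at 4°C; soluble protein was the supernatant after 21,000xg for 90 min. Soluble protein was quantified by TMTpro 16plex LC-MS/MS with channel sums equalised, and reported as log2 fold change in thermal stability against DMSO controls, with values from duplicates.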

volasertib = compound: CC[C@@H]1C(=O)N(C)c2cnc(Nc3ccc(C(=O)N[C@H]4CC[C@H](N5CCN(CC6CC6)CC5)CC4)cc3OC)nc2N1C(C)C [volasertib]
Outline: as §1

[2] = compound: CC[C@H](C)N1C=C(C2=C(C=C(C=C21)C3=CN=C(C=C3)N4CCNCC4)C(=O)NCC5=C(C=C(NC5=O)C)C)C
Outline: as §1

epoxomicin = compound: CC[C@H](C)[C@@H](C(=O)N[C@@H]([C@@H](C)O)C(=O)N[C@@H](CC(C)C)C(=O)[C@]1(CO1)C)NC(=O)[C@H]([C@@H](C)CC)N(C)C(=O)C [epoxomicin]
Outline: as §1

[3] = compound: CCn1c(C(=O)N(C2CC2)C2CC2)cc2c3c(ncn3C)c(Nc3cc(C)n(C)n3)nc21
Outline: as §1

[4] = compound: CCn1cc(-c2ccnc3[nH]c(-c4cccc(CN(C)C)c4)cc23)c(-c2ccc(NC(=O)N(C)C)cc2)n1
Outline: as §1

[5] = compound: CN(C)CC(=O)Nc1ccc2[nH]c(=O)c3ccccc3c2c1
Outline: as §1

rosiglitazone = compound: CN(CCOC1=CC=C(C=C1)C[C@H]2C(=O)NC(=O)S2)C3=CC=CC=N3 (racemic) [rosiglitazone]
Outline: as §1

[6] = compound: CN1C2=C(C3=C1C(=O)N(N=C3)CC4=CC(=CC=C4)N)SC(=C2)S(=O)C
Outline: as §1

[7] = compound: CN1CCC(CNc2ccc3ncc(-c4cccc(OC(F)(F)F)c4)n3n2)CC1
Outline: as §1

saracatinib = compound: CN1CCN(CCOc2cc(OC3CCOCC3)c3c(Nc4c(Cl)ccc5c4OCO5)ncnc3c2)CC1 [saracatinib]
Outline: as §1

sotrastaurin = compound: CN1CCN(c2nc(C3=C(c4c[nH]c5ccccc45)C(=O)NC3=O)c3ccccc3n2)CC1 [sotrastaurin]
Outline: as §1

alvocidib = compound: CN1CC[C@H](c2c(O)cc(O)c3c(=O)cc(-c4ccccc4Cl)oc23)[C@H](O)C1 [alvocidib]
Outline: as §1

Tubastatin A = compound: CN1CCc2c(c3ccccc3n2Cc2ccc(C(=O)NO)cc2)C1 [Tubastatin A]
Outline: as §1

[8] = compound: CNC(=O)C1=CC=CC=C1NC2=NC(=NC=C2Cl)NC3=C(C=C(C=C3)N4CCOCC4)OC
Outline: as §1

defactinib = compound: CNC(=O)c1ccc(Nc2ncc(C(F)(F)F)c(NCc3nccnc3N(C)S(C)(=O)=O)n2)cc1 [defactinib]
Outline: as §1

rucaparib = compound: CNCc1ccc(-c2[nH]c3cc(F)cc4c3c2CCNC4=O)cc1 [rucaparib]
Outline: as §1

[9] = compound: CNc1nc(-c2ccc3c(N)n[nH]c3c2)cc(N2C[C@@H](C(=O)NC3CCCCC3)CC[C@H]2C)n1
Outline: as §1

encorafenib = compound: COC(=O)N[C@@H](C)CNc1nccc(-c2cn(C(C)C)nc2-c2cc(Cl)cc(NS(C)(=O)=O)c2F)n1 [encorafenib]
Outline: as §1

[10] = compound: COC(=O)[C@H](CCSC)NC(=O)C1=C(C=C(C=C1)NC[C@H](CS)N)C2=CC=CC=C2
Outline: as §1

Measured: log2 fold change

LMF2 (UniProt Q9BU23)
active: volasertib -0.332
inactive: [1] -0.109 | [2] -0.027 | epoxomicin 0 | [3] -0.053 | [4] 0.12 | [5] -0.017 | rosiglitazone 0.039 | [6] -0.007 | [7] -0.035 | saracatinib 0.006 | sotrastaurin -0.043 | alvocidib 0.035 | Tubastatin A 0.048 | [8] 0.007 | defactinib 0 | rucaparib 0.082 | [9] -0.02 | encorafenib 0.052 | [10] -0.04

MICU2 (UniProt Q8IYU8)
Chain of UniProt Q8IYU8 (Q8IYU8 whole entry, looked up): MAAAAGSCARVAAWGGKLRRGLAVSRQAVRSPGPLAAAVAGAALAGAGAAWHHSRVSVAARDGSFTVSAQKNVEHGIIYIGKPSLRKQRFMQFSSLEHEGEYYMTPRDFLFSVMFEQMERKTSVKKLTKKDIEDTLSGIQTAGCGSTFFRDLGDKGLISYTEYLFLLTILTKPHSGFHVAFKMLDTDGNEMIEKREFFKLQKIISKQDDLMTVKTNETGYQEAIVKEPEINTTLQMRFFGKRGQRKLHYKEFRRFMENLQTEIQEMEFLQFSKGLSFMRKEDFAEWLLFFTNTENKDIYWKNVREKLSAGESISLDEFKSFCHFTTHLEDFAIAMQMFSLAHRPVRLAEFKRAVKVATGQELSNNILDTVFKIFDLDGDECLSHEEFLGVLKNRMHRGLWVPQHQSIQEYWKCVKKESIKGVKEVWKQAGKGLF
inactive: [1] -0.135 | volasertib -0.118 | [2] 0 | epoxomicin 0.067 | [3] 0.005 | [4] -0.046 | [5] 0.007 | rosiglitazone -0.017 | [6] 0.097 | saracatinib 0 | sotrastaurin -0.001 | alvocidib 0.048 | Tubastatin A 0.057 | [8] -0.03 | defactinib -0.014 | rucaparib 0.102 | [9] -0.021 | encorafenib 0.073 | [10] -0.044
active: [7] -0.309

MDC1 (UniProt Q14676)
inactive: [1] 0 | volasertib -0.074 | [2] -0.028 | epoxomicin 0.039 | [3] -0.03 | [4] 0.384 | [5] 0.015 | rosiglitazone 0.019 | [7] 0.069 | saracatinib -0.194 | sotrastaurin -0.003 | alvocidib 0.027 | Tubastatin A 0.011 | [8] -0.162 | defactinib -0.012 | rucaparib 0.082 | [9] 0.119 | encorafenib 0.075 | [10] -0.067
active: [6] 0.527

KRAS isoform 2 (UniProt P01116)
Chain of UniProt P01116 (P01116 whole entry, looked up): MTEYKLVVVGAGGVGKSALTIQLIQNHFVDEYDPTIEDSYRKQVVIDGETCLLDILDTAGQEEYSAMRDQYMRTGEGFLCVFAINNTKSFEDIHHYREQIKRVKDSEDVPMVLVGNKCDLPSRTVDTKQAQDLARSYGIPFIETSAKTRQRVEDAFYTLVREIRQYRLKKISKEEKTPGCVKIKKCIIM
inactive: [1] 0.08 | volasertib 0.026 | [2] -0.047 | epoxomicin 0.027 | [3] -0.007 | [4] -0.073 | [5] 0 | rosiglitazone 0.038 | [6] 0.062 | [7] 0.141 | saracatinib 0.039 | sotrastaurin 0.045 | alvocidib -0.062 | Tubastatin A -0.036 | [8] 0.027 | defactinib 0.013 | rucaparib -0.028 | [9] 0.011 | encorafenib 0.043 | [10] 0.02

LRPPRC (UniProt P42704)
inactive: [1] -0.413 | volasertib -0.801 | [2] 0.161 | epoxomicin 0.277 | [3] -0.243 | [4] 0.01 | [5] 0.334 | rosiglitazone 0.214 | [6] 0.177 | [7] -0.323 | saracatinib -0.281 | sotrastaurin -0.874 | alvocidib -0.58 | Tubastatin A 0.316 | [8] -0.241 | defactinib -0.346 | rucaparib 0.395 | [9] -0.175 | encorafenib 0.116 | [10] -0.103

ILVBL (UniProt A1L0T0)
Chain of UniProt A1L0T0 (A1L0T0 whole entry, looked up): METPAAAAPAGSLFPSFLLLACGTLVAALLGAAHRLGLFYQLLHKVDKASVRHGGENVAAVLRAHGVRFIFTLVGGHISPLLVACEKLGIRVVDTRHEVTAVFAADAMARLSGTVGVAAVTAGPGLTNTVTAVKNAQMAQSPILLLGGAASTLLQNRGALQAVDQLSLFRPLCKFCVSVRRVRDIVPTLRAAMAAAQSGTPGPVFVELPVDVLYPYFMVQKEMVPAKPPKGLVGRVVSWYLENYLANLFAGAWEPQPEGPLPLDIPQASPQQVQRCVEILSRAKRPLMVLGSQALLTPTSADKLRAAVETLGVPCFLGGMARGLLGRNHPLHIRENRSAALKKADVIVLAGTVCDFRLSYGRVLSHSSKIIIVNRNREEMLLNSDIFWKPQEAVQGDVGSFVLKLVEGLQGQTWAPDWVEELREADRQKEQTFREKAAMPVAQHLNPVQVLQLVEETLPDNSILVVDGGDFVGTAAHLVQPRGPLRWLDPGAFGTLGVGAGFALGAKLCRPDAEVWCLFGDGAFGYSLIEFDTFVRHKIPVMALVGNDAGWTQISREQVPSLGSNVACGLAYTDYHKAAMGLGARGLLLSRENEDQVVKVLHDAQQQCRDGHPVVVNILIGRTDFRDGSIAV
inactive: [1] 0.049 | volasertib 0.069 | [2] -0.034 | epoxomicin 0.069 | [3] 0.006 | [4] 0.042 | [5] 0.036 | rosiglitazone -0.044 | [6] -0.068 | [7] 0.019 | saracatinib -0.022 | sotrastaurin 0.135 | alvocidib -0.162 | Tubastatin A -0.02 | [8] 0.002 | defactinib -0.054 | rucaparib -0.024 | [9] 0.052 | encorafenib 0.059 | [10] 0.019

MIER1 isoform 12 (UniProt Q8N108)
active: Tubastatin A 0.297
inactive: [1] -0.032 | volasertib -0.102 | [2] 0.066 | epoxomicin 0.02 | [3] -0.039 | [4] -0.095 | [5] -0.033 | rosiglitazone -0.027 | [6] -0.077 | [7] -0.107 | saracatinib 0.026 | sotrastaurin -0.024 | alvocidib -0.079 | [8] -0.058 | defactinib -0.13 | rucaparib -0.01 | [9] -0.056 | encorafenib -0.004 | [10] 0.017

MFN1 (UniProt Q8IWA4)
inactive: [1] -0.099 | volasertib -0.136 | [2] -0.056 | epoxomicin 0.079 | [3] 0.015 | [4] -0.024 | [5] -0.025 | rosiglitazone 0.32 | [6] -0.045 | saracatinib -0.029 | sotrastaurin 0.016 | alvocidib -0.076 | Tubastatin A 0.025 | [8] -0.019 | defactinib -0.074 | rucaparib -0.015 | [9] 0.023 | encorafenib 0.038 | [10] 0
active: [7] -0.295

MIEN1 (UniProt Q9BRT3)
Chain of UniProt Q9BRT3 (Q9BRT3 whole entry, looked up): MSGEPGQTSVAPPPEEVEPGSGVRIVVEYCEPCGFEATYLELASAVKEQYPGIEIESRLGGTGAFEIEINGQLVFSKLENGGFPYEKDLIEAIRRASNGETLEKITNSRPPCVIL
active: [7] 0.284
inactive: [1] 0.055 | volasertib -0.047 | [2] -0.02 | epoxomicin 0.008 | [3] 0.045 | [4] 0.029 | [5] 0.181 | rosiglitazone -0.007 | [6] 0.008 | saracatinib 0.049 | sotrastaurin -0.067 | alvocidib -0.141 | Tubastatin A 0.069 | [8] -0.002 | defactinib -0.067 | rucaparib -0.032 | [9] -0.019 | encorafenib -0.051 | [10] 0.129

MFSD5 isoform 2 (UniProt Q6N075)
inactive: [1] 0.052 | volasertib 0.111 | [2] -0.124 | [3] -0.012 | [4] 0.028 | [5] -0.092 | rosiglitazone -0.032 | [6] -0.056 | [7] 0.14 | saracatinib 0.058 | sotrastaurin 0.122 | alvocidib 0.029 | Tubastatin A -0.093 | [8] 0.069 | defactinib 0.039 | rucaparib 0.058 | [9] -0.065 | encorafenib -0.022 | [10] 0.012
active: epoxomicin 0.427

IGFBP4 (UniProt P22692)
Chain of UniProt P22692 (P22692 whole entry, looked up): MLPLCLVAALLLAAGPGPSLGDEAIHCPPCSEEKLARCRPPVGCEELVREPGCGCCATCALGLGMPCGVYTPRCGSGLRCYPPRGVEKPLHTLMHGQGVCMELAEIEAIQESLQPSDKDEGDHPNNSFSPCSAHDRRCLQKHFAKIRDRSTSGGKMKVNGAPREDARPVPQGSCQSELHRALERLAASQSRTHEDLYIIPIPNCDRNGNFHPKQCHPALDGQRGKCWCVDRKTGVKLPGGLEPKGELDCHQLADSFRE
inactive: [1] -0.22 | volasertib -0.07 | [2] -0.092 | epoxomicin -0.187 | [3] -0.045 | [4] 0.173 | [5] -0.049 | rosiglitazone 0.13 | [6] 0.023 | [7] -0.033 | saracatinib 0.004 | sotrastaurin 0.114 | alvocidib 0.063 | Tubastatin A -0.034 | [8] -0.044 | defactinib 0.036 | rucaparib 0.007 | [9] -0.019 | encorafenib -0.034 | [10] 0.014

JMJD6 isoform 3 (UniProt Q6NYC1)
active: volasertib -0.306
inactive: [1] -0.044 | [2] -0.012 | epoxomicin -0.015 | [3] -0.037 | [4] -0.009 | [5] -0.006 | rosiglitazone 0.031 | [6] 0.006 | [7] -0.09 | saracatinib -0.01 | sotrastaurin -0.018 | alvocidib -0.076 | Tubastatin A -0.122 | [8] 0.081 | defactinib -0.188 | rucaparib 0.061 | [9] -0.016 | encorafenib 0.026 | [10] 0.035

KDM5D isoform 3 (UniProt Q9BY66)
Chain of UniProt Q9BY66 (Q9BY66 whole entry, looked up): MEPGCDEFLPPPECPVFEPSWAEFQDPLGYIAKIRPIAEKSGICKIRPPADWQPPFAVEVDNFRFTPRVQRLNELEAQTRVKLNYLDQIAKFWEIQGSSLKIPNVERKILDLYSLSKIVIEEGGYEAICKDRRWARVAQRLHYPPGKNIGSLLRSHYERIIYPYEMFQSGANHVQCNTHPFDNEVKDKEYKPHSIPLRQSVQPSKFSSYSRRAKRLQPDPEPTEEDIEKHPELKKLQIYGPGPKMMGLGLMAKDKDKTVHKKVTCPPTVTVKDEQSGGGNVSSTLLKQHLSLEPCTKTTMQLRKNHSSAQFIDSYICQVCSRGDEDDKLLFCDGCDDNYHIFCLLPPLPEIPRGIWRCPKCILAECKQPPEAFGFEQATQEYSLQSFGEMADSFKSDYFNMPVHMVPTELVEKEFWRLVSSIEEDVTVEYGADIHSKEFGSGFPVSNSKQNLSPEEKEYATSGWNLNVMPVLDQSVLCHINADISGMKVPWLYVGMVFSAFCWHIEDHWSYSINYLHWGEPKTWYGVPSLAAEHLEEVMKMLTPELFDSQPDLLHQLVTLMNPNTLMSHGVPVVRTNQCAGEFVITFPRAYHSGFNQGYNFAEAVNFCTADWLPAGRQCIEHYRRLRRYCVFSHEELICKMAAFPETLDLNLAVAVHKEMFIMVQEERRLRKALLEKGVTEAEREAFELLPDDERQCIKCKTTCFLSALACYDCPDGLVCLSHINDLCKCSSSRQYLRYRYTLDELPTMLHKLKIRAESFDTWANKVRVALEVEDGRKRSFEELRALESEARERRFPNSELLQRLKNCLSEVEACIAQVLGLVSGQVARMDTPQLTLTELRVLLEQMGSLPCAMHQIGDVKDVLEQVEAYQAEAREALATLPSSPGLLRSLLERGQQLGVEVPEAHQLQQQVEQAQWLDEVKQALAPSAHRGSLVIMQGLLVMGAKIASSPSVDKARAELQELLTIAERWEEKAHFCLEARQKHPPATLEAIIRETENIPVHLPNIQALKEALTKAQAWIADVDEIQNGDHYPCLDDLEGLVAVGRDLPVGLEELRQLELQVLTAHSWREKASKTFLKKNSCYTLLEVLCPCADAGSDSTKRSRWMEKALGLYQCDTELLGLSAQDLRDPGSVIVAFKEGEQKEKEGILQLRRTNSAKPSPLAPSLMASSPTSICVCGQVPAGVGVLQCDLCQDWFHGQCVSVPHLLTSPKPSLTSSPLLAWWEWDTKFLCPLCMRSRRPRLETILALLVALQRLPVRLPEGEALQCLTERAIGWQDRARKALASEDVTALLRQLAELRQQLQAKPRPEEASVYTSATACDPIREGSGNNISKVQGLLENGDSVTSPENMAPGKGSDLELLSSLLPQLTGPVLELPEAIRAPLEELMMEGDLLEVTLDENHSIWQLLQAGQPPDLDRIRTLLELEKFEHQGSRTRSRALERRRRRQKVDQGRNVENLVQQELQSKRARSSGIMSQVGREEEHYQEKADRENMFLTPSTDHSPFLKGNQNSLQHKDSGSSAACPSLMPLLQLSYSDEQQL
inactive: [1] -0.305 | volasertib -0.404 | [2] 0.032 | epoxomicin 0.163 | [3] -0.01 | [4] 0.034 | [5] 0.223 | rosiglitazone 0.108 | [6] -0.14 | [7] -0.059 | saracatinib -0.063 | sotrastaurin 0.078 | alvocidib -0.193 | [8] 0.026 | defactinib -0.357 | rucaparib 0.067 | [9] -0.078 | encorafenib 0.198 | [10] -0.05
active: Tubastatin A -0.451

KIF1B isoform 4 (UniProt O60333)
Chain of UniProt O60333 (O60333 whole entry, looked up): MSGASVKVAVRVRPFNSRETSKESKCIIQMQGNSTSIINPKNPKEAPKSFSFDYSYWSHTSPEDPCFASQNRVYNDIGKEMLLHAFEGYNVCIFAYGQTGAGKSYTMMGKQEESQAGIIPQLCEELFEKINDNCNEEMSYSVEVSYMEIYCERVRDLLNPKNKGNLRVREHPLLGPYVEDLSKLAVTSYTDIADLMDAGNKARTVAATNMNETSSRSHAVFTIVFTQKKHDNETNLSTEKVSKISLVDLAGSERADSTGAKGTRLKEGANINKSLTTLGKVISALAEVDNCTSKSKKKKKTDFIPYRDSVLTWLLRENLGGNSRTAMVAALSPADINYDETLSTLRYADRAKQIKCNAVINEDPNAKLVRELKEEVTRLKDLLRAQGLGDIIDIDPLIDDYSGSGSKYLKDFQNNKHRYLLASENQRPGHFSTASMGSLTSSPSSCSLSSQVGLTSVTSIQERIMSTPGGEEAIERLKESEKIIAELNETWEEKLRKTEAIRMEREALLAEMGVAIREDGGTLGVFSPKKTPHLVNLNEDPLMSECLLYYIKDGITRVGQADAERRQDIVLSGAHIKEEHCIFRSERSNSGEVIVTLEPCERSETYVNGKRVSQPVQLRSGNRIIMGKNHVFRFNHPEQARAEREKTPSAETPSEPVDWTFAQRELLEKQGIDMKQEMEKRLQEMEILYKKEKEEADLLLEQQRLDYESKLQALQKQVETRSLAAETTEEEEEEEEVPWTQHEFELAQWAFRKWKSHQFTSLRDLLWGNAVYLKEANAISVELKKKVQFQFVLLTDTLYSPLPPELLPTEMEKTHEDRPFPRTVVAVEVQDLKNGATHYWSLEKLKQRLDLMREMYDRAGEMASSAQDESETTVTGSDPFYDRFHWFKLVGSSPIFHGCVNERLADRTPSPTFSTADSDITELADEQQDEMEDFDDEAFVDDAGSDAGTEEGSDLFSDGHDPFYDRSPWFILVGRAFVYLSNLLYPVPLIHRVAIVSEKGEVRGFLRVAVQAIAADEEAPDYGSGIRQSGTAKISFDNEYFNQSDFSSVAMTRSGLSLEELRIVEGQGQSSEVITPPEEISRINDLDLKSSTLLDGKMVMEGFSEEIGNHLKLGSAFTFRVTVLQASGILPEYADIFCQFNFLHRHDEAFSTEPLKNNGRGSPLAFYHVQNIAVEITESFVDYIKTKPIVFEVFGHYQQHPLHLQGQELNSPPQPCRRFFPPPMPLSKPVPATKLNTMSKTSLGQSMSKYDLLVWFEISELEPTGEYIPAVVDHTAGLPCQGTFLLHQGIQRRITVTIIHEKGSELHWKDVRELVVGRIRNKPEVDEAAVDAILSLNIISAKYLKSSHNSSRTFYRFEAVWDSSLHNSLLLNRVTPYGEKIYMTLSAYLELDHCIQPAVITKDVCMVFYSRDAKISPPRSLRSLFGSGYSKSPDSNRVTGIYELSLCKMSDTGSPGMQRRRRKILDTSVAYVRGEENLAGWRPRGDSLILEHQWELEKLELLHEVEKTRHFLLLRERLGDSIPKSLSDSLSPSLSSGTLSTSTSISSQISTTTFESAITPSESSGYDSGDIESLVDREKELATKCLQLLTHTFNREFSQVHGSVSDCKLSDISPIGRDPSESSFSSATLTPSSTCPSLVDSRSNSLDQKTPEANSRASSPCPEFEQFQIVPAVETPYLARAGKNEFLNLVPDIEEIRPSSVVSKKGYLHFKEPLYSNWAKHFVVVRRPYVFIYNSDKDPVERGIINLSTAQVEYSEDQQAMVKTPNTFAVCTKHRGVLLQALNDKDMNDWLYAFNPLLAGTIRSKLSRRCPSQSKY
inactive: [1] -0.042 | volasertib -0.11 | [2] 0.052 | epoxomicin 0.039 | [3] -0.015 | [4] -0.005 | [5] 0.123 | rosiglitazone 0.059 | [6] -0.001 | saracatinib -0.033 | sotrastaurin -0.014 | alvocidib -0.018 | Tubastatin A 0.025 | [8] 0.016 | defactinib -0.004 | rucaparib -0.006 | [9] -0.097 | encorafenib 0.023 | [10] -0.016
active: [7] -0.299

KPNA6 (UniProt O60684)
inactive: [1] -0.225 | [2] 0.04 | epoxomicin 0.021 | [3] -0.098 | [4] 0.043 | [5] 0.063 | rosiglitazone 0.062 | [6] 0.227 | [7] -0.184 | saracatinib -0.004 | sotrastaurin -0.117 | alvocidib -0.073 | Tubastatin A 0.008 | [8] 0.082 | defactinib -0.06 | rucaparib 0.092 | [9] -0.042 | encorafenib 0.12 | [10] -0.099
active: volasertib -0.699

IRAK4 (UniProt Q9NWZ3)
inactive: [1] -0.138 | volasertib -0.299 | [2] 0.048 | epoxomicin 0.038 | [3] -0.092 | [4] -0.033 | [5] 0.061 | rosiglitazone 0.042 | [6] 0.029 | [7] 0.013 | saracatinib -0.026 | sotrastaurin -0.061 | alvocidib -0.106 | Tubastatin A 0.006 | [8] 0.162 | defactinib -0.022 | rucaparib 0.076 | [9] 0.01 | encorafenib 0.006 | [10] -0.071
